# How the values were obtained:
# Test in all cases: PBM binding z-score (relative to random genomic background probes); higher = stronger binding; sequences stand for … in GC…GCGATTGACAGCGTAGAATGAAGG
# [1] = tested on: PPARg:RXRa DBDmut IVT, anti-RXR (DBD mutation: RXRa K156A/R161A, NR concentration 270 nM, RXRa partner concentration 90 nM)
# In short: (§1)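 Regression normalization was applied to scanned fluorescence from custom Agilent 4×180K protein-binding microarrays. Before scanning, arrays were incubated 1 h with ligand-free nuclear receptor dimers, and binding was detected with antibodies against each partner (one per run). Binding z-scores use the random background probes as reference.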
# [2] = tested on: PPARg:RXRa IVT, anti-PPARg (NR concentration 270 nM, RXRa partner concentration 90 nM)
# In short: as §1
# [3] = tested on: PPARg DBDmut:RXRa IVT, anti-PPARg (DBD mutation: PPARg1 K132A/R137A, NR concentration 270 nM, RXRa partner concentration 90 nM)
# In short: as §1
# [4] = tested on: PPARg DBDmut IVT, anti-PPARg (DBD mutation: PPARg1 K132A/R137A, NR concentration 270 nM)
# In short: as §1
# [5] = tested on: PPARg homodimer (NR concentration 180 nM)
# In short: as §1
# [6] = tested on: PXR:RXRa (NR concentration 270 nM, RXRa partner concentration 90 nM)
# In short: as §1
# [7] = tested on: PXR homodimer (NR concentration 270 nM)
# In short: as §1
# [8] = tested on: RARa:RXR (NR concentration 270 nM, RXRa partner concentration 90 nM)
# In short: as §1
# [9] = tested on: RARa homodimer (NR concentration 270 nM)
# In short: as §1
# [10] = tested on: RARb:RXRa (NR concentration 270 nM, RXRa partner concentration 90 nM)
# In short: as §1
# [11] = tested on: RARb homodimer (NR concentration 270 nM)
# In short: as §1
# [12] = tested on: RARg:RXRa (NR concentration 270 nM, RXRa partner concentration 90 nM)
# In short: as §1
# [13] = tested on: RARg homodimer (NR concentration 270 nM)
# In short: as §1
# [14] = tested on: RXRa DBDmut IVT, anti-RXR (DBD mutation: RXRa K156A/R161A, NR concentration 90 nM)
# In short: as §1
# [15] = tested on: RXRa homodimer (NR concentration 180 nM)
# In short: as §1
# [16] = tested on: THRa:RXRa (NR concentration 90 nM, RXRa partner concentration 90 nM)
# In short: as §1
# [17] = tested on: THRa homodimer (NR concentration 90 nM)
# In short: as §1
# [18] = tested on: VDR homodimer (NR concentration 270 nM)
# In short: as §1
Sequence,PBM binding z-score [1],PBM binding z-score [2],PBM binding z-score [3],PBM binding z-score [4],PBM binding z-score [5],PBM binding z-score [6],PBM binding z-score [7],PBM binding z-score [8],PBM binding z-score [9],PBM binding z-score [10],PBM binding z-score [11],PBM binding z-score [12],PBM binding z-score [13],PBM binding z-score [14],PBM binding z-score [15],PBM binding z-score [16],PBM binding z-score [17],PBM binding z-score [18]
CCTGGGAGGACAGAAGGTCAGAGCTGTCCGCTTT,-0.504,0.212,-1.2,-1.6,1.81,1.65,-0.162,2.16,0.121,3.35,3.38,3.49,3.63,-0.277,1.92,2.69,0.124,0.289
CCACGGAGGACAGAAGGTCAGAGCTGTCCGCTTT,0.376,0.519,-0.839,-1.85,0.926,1.56,-0.17,2.2,-0.0117,3.21,3.73,3.62,3.48,0.42,2.22,2.44,0.0793,0.236
TCTTGTAGATCAACTGGAGGTTAAGAAAGATCGA,1.68,0.919,0.402,0.432,-0.255,0.704,-0.291,1.13,-0.0829,0.631,0.645,1.23,0.313,0.336,0.971,1.1,-0.207,-0.0194
ATCGAAAGGTCGAGGTGAGTAGAGAGAAAGGGAA,0.416,2.34,1.55,0.427,1.76,2.19,0.327,3.31,1.21,4.11,2.81,4.37,4.69,0.806,4.41,2.62,0.626,0.405
ACTATTAGTTGTGACGAGGGCAACCGATAGGTTG,0.298,0.518,0.938,1.19,0.35,0.597,-0.0621,0.536,0.293,1.06,1.21,0.579,0.719,0.601,0.491,1.32,0.209,0.862
TCATATAGGTAAACGTGAAAGTCGAACGATATGA,3.9,2.6,1.4,1.61,0.529,0.122,0.576,0.437,0.345,0.3,-0.329,0.415,0.326,0.8,0.894,-0.0868,-0.279,-0.33
CCTCGGTGGACAACAGGAGGTCAGAGCTGCCAGA,-0.628,0.0551,-1.3,-1.14,0.735,1.53,0.332,1.77,0.503,1.93,2.99,2.06,1.73,-0.87,1.64,1.97,0.341,0.396
TCTTGTGGATCAATAGAGGTTAAGAAAGTGCGCT,1.7,0.901,0.673,0.819,0.64,2.88,0.306,1.69,0.244,0.915,1.26,0.875,0.534,0.749,1.22,2.23,-0.3,0.314
CCTTGCGGGTCAAGGTTATAGCACGGGTGGTACG,3.71,5.26,-0.0608,-0.506,2.01,2.93,0.309,3.7,0.296,3.82,3.04,4.37,4.11,0.089,4.68,3,0.776,1.01
ATCTCTAGGTAACCTAGTTCAGTGAATGCCGAAC,4.08,4.62,1.92,1.24,1.02,1.02,0.262,0.692,0.202,0.704,1.27,0.609,0.668,0.329,0.722,1.61,0.673,0.972
CTCGAAAGGTCGTGCTGAGGTGAGTATACCAAAC,0.827,1.96,0.22,0.0024,1.84,3.61,0.222,4.16,-0.373,3.93,3.29,5.56,4.04,1.92,4.81,4.6,1.38,1.06
GCTTGTAGATCGAGGTTAAGAAAGACTAAGCTAA,0.155,0.569,-0.125,0.233,0.235,0.519,-0.12,1.03,0.293,0.634,0.303,0.377,0.00467,0.166,1.04,1.38,-0.253,-0.273
CCAACTAGGTCACAGAGGTCAAAGTCCGTGCGTA,8.13,8.5,1.22,2.03,5.09,6.64,11.9,7.08,2.03,5.31,5.91,7.44,8.06,3.39,7.77,4.66,3.24,6.85
GCATATAGGTGATACAAGGTGAAAGTCCGATTGT,5.22,4.28,0.633,0.787,0.568,0.71,-0.00117,1.11,0.474,0.893,0.997,0.873,0.702,0.341,0.856,4.24,0.943,0.0464
GGAACGAGGGCACAGTTGATAGCATCTGTCGACG,3.74,3.92,0.579,-0.629,0.434,0.227,-0.335,0.367,-0.231,2.02,0.918,1.28,1.61,1.69,0.922,1.08,-0.317,0.774
CCAGACAGGTGAGAAGGTAGCTCAGCCTCGATTA,0.778,0.189,-0.969,-0.906,0.136,-0.331,-0.00345,-0.134,0.0537,0.327,0.12,0.0158,-0.00904,-0.104,-0.128,-0.29,-0.679,-0.24

Sequence,PBM binding z-score [1],PBM binding z-score [2],PBM binding z-score [3],PBM binding z-score [4],PBM binding z-score [5],PBM binding z-score [6],PBM binding z-score [7],PBM binding z-score [8],PBM binding z-score [9],PBM binding z-score [10],PBM binding z-score [11],PBM binding z-score [12],PBM binding z-score [13],PBM binding z-score [14],PBM binding z-score [15],PBM binding z-score [16],PBM binding z-score [17],PBM binding z-score [18]
GCAGACAGGTGAAACGCAGGTAACGCAGGGTGGC,0.691,0.737,-0.603,-0.805,-0.678,-0.552,-0.857,0.395,-0.862,0.76,0.284,1.13,0.47,-0.945,0.641,1.51,-0.416,-0.757
TCTGCTAGGTAAGTTGGTCAGCTAACGAGCTGCC,0.619,0.862,-0.126,-0.493,-1.41,-0.474,-1.39,-0.538,-1.81,-0.235,-0.545,-0.54,-0.71,0.107,-0.613,-0.549,-0.918,-0.989
ACATGTAGGTTAGCTGGGGTCATTCAGACTAGGC,5.83,4.97,2.39,2.35,6.39,6.77,5.5,6.23,2.18,3.1,3.72,4.24,2.97,2.34,5.59,5.12,3.49,5.66
CCTGCTAGGTCATGGTCAGCTACTCTACAGTATG,4.23,3.88,0.29,0.349,1.41,0.866,-0.32,2.09,-0.0662,4.04,3.28,3.94,4.84,1.7,2.51,2.76,1.42,0.186
GGAACGAGGGCGTTCGAGTTGATAGCATGGCGAT,1.14,0.591,-1.48,-0.922,-0.718,1.88,0.811,0.317,-0.727,0.422,-0.589,0.0515,0.202,2.26,-0.0265,2.16,-1.11,2.02
ATATGTAGGTTAGCTGGGGTCATTCTGACTAGGC,7.04,6.37,3.34,2.13,2.71,6.41,3.72,5.57,1.37,2.88,3.66,3.88,2.79,2.08,5.12,5.12,3.04,5.3
CCCACTGGGCCAAAAAGGTCATTGATGCCGATAA,2.99,4.17,-1.05,-0.939,3.72,4.91,4.6,5.4,1.88,4.02,4.44,4.8,4.56,0.161,5.23,3.02,0.878,2.74
CCTAGCAGGCCAGGGTCACTCACGCATTTCGCTT,0.345,0.942,-0.473,-1.26,1.45,2.31,-0.101,3.17,0.177,2.41,2.64,2.79,2.22,0.414,3.32,2.63,1.32,1.73
CCTTACGGGTCTCTGACAGGTTATAGCATTTGGA,0.625,-0.443,-0.515,-0.237,0.678,-0.13,-0.251,0.185,0.262,0.256,-0.0333,0.29,0.275,0.321,0.277,0.0789,-0.175,-0.188
CCGAGTAGGTTATGGGTCATTCAGGCAACGGTGA,3.95,4.54,-0.0117,-0.483,1.77,2.17,0.442,3.06,1.09,2.3,2.66,2.52,2.15,0.565,3.06,2.29,0.87,1.42
GCATACAGGTGAAACGCAGGTAACTCAGGGTGGC,3.57,1.78,-0.446,-0.192,-0.115,-0.254,-0.513,0.243,-0.373,0.744,0.299,1.03,0.276,-0.217,0.854,1.42,-0.151,-0.463
GCTCGGAGGACAAGGACAGAGCTTTGTCCGTAGA,-0.897,-0.505,-1.52,-0.297,-0.588,-0.527,-0.912,-0.421,-1.45,0.929,0.139,-0.0807,0.418,-0.45,-0.592,1.31,0.61,-0.639
ACAGACAGGTGAGTGGAGGTAACTCAGCTGGACG,0.56,1.09,-0.327,-0.467,0.425,0.121,-0.151,0.729,-0.053,0.617,0.51,0.417,0.421,-0.468,0.451,2.29,-0.0738,-0.0506
CATCCAAGGTCAGCAGGTCAGTGAAAGCGACGTG,3.12,4.02,0.104,0.555,4.34,3.82,1.14,5.21,2.38,5.17,5.04,6.2,7.09,2.7,6.07,3.89,2.76,2.18
CAAACTAGGTCATGGTCAAAGTCGGTTTGTGCCA,8.43,8.57,2.9,1.82,2.21,1.75,-0.231,2.44,0.58,4.01,3.44,3.83,4.77,1.45,3.08,3.04,1.5,1.15
